This is an account of results in PubChem BioAssay AID1211 (NMMLSC, 2008).

SMILES strings stand for the structures. The source made the active and inactive calls. No rule for the calls is given here.

The target of one assay is Estrogen receptor (Homo sapiens) (UniProt P03372). The experiment in a line: displacement of fluorescent estrogen from ERalpha – cell-based, Cos7 ERalpha-GFP, flow cytometry, primary screen (AID 1211).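 Also: 0% = DMSO vehicle wells and 100% = no E2-Alexa633 signal left.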 The settings on record: fluorescent ligand competition, at 10 µM, stronger effect = higher value. In general terms: Flow cytometry measures light scatter and fluorescence of single cells or particles in a stream.
Estrogen receptor (Homo sapiens), sequence (P03372 whole entry, looked up): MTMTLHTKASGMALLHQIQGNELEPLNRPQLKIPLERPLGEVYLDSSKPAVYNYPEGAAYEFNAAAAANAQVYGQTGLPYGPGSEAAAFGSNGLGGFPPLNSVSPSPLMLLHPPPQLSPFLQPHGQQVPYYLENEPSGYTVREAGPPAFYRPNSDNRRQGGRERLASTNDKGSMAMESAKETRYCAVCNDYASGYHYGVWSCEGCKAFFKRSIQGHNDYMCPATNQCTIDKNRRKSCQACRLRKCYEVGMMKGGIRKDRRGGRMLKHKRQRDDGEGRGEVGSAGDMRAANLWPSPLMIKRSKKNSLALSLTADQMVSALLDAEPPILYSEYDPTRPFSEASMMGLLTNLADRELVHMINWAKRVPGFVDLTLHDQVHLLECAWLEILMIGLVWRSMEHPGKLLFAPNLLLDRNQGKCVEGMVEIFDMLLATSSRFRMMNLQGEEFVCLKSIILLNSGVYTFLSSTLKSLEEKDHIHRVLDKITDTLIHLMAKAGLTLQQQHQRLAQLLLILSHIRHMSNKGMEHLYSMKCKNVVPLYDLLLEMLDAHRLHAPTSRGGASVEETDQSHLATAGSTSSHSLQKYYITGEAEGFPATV
As for `CCCNCC1COc2ccccc2O1` (stereo unspecified), the inhibition of ligand binding is 2% (inactive).
Same read-out and setting: then `CCOC(=O)C1CCCN(C(=O)c2ccc(CS(=O)(=O)c3ccc(C)cc3)o2)C1` (stereo unspecified), with 30% (inactive); and `O=C(Nc1nccs1)c1ccc2nccnc2c1`, with 33% (inactive).
On the same count and under the same terms, with `CN(C(=S)Nc1cccnc1)c1ccc(O)cc1` the figure was 39% (inactive); with `Cc1csc2nc(CCNS(=O)(=O)c3ccc4c(c3)OCCO4)cn12`, 38% (active).
The same measure, in the same setting: with `O=c1cc(O)c2c(=O)n(-c3ccccc3)c3c(c2o1)CCCCCC3` the figure was 31% (inactive).
As for `COc1ccc(CNC(=O)c2cc(-c3cccs3)on2)cc1`, the inhibition of ligand binding was 40% (active).
Take `Cc1ccc(C(=O)Nc2nc(-c3cccnc3)cs2)o1`: the inhibition of ligand binding was 29% (inactive).
Regarding `O=C(CCCn1c(=S)[nH]c2cc3c(cc2c1=O)OCO3)N1CCN(c2ccc(Cl)cc2)CC1`, the inhibition of ligand binding was 30% (inactive).
Regarding `O=C(COC(=O)c1ccccc1)NCc1ccco1`, the inhibition of ligand binding is 29% (inactive).
`CCCc1cc(-n2ccnc2)n2c(nc3ccccc32)c1C#N`: the inhibition of ligand binding was 14% (inactive).
Same read-out and setting: then `O=C(Cc1cn2ccsc2n1)OCc1nc2ccccc2s1`, with 26% (inactive); and `CCn1nnc(NC(=O)CSc2ccc(Cl)cc2)n1`, with 7% (inactive).
Still for that read-out and setting: with `O=C(Nc1nccs1)c1nc(-c2ccccc2)n(-c2ccccc2)n1` the figure was 27% (inactive).
Take `COc1ccc(N=Cc2sc(O)c3ccccc23)cc1`: the inhibition of ligand binding was 37% (inactive).
Take `O=c1c(OC2OC(CO)C(O)C(O)C2O)c(-c2ccc(O)c(O)c2)oc2cc(O)cc(O)c12` (stereo unspecified): the inhibition of ligand binding is 39% (inactive).
In the case of `Nc1c(Cl)cc(Cl)cc1C(=O)OCC(=O)NC1CC1`, the inhibition of ligand binding is 52% (inactive).
For the compound `O=C1C=CC(O)(c2cc(=O)c3c(O)cc(O)cc3o2)C=C1`, the inhibition of ligand binding was 38% (inactive).
Same read-out and setting: then `Cc1ccc(-c2nn(-c3ccccc3)cc2/C=N/NC(=O)c2ccc(Br)o2)cc1`, with 42% (inactive); and `C/C(N)=C(/C#N)C(=O)CSc1nnc(Nc2cccc(C)c2C)s1`, with 32% (inactive).
`Cc1ccc(-c2n[nH]c(=S)n2/N=C/C=C/c2ccccc2[N+](=O)[O-])cc1`: the inhibition of ligand binding is 1% (inactive).
In the case of `Nc1ccc(-c2cc(-c3ccc(N)cc3)nc(-c3ccccc3)n2)cc1`, the inhibition of ligand binding is 51% (inactive).
For `COc1ccc(C2Nc3ccccc3C(=O)N2c2ccccc2)cc1CSc1ccccn1` (stereo unspecified), the inhibition of ligand binding is 44% (inactive).
Consider `COc1ccccc1/C=c1\sc2nc(-c3ccco3)nn2c1=O`, for which the inhibition of ligand binding was 40% (inactive).
As to `O=C(Cc1cccs1)Nc1ccc(S(=O)(=O)Nc2ncccn2)cc1`, the inhibition of ligand binding is 15% (active).
Still for that read-out and setting: then `COC(=O)c1ccc2c(=O)n(CCCCCC(=O)NCc3ccc4c(c3)OCO4)c(=O)[nH]c2c1`, with 19% (inactive); and `Cc1ccc(NC(=O)CN2C(=O)S/C(=C/c3ccc(-c4cc(C(=O)O)ccc4C)o3)C2=O)cc1C`, with 50% (inactive).
As for `CC(C)CN(C(=O)COC(=O)c1cc2c(s1)CCC2)C1CCS(=O)(=O)C1` (stereo unspecified), the inhibition of ligand binding is 47% (inactive).
Same read-out and setting: with `O=c1[nH]cnc2c1sc1nc3c(c(-c4ccc(Cl)cc4)c12)CCC3` the figure was 41% (inactive); with `Cc1ccc(S(=O)(=O)Cc2ccc(C(=O)N3CCN(Cc4ccccc4)CC3)o2)cc1`, 25% (inactive); with `C[C@]12CC[C@@H]3c4ccc(O)cc4C(=O)C[C@H]3[C@@H]1CC[C@@H]2O`, 78% (active).
With `CCOc1ccccc1-n1nnnc1SCC(=O)NC(=O)NCc1ccco1`, the inhibition of ligand binding is 5% (inactive).
For the compound `CCc1oc2c(C)c(O)ccc2c(=O)c1-c1ccc2ccccc2n1`, the inhibition of ligand binding is 14% (inactive).
The same measure, in the same setting: with `CC(=O)Nc1ccc2[nH]c(C)cc(=O)c2c1` the figure was 27% (inactive); with `CC(C)(C)c1nnc2sc(SC/C(O)=C(\C#N)c3nc4ccccc4[nH]3)nn2c1=O`, 20% (inactive).
Still for that read-out and setting: with `COc1ccc(Cn2c(=O)[nH]c3cc(C(=O)NCc4ccc5c(c4)OCO5)ccc3c2=O)cc1` the figure was 23% (inactive); with `O=C1c2ccccc2NC(c2cccnc2)N1c1ccccc1F` (stereo unspecified), 14% (inactive).
`Cc1cc2oc(=O)cc(COC(=O)c3n[nH]c4ccccc34)c2cc1C`: the inhibition of ligand binding was 53% (inactive).

The same assay, now with this note: fluorescent ligand competition, binding inhibition, at 0.1 µM, stronger effect = higher value.
On to `CCCNCC1COc2ccccc2O1` (stereo unspecified), for which the inhibition of ligand binding is 21%.
Still for that read-out and setting: with `CCOC(=O)C1CCCN(C(=O)c2ccc(CS(=O)(=O)c3ccc(C)cc3)o2)C1` (stereo unspecified) the figure was 6%.
The same measure, in the same setting: then `O=C(Nc1nccs1)c1ccc2nccnc2c1`, with 24%; and `CN(C(=S)Nc1cccnc1)c1ccc(O)cc1`, with 41%.
`Cc1csc2nc(CCNS(=O)(=O)c3ccc4c(c3)OCCO4)cn12` came in with an inhibition of ligand binding of 77%.
Same read-out and setting: then `O=c1cc(O)c2c(=O)n(-c3ccccc3)c3c(c2o1)CCCCCC3`, with 1%.
On to `COc1ccc(CNC(=O)c2cc(-c3cccs3)on2)cc1`, for which the inhibition of ligand binding was 90%.
On the same count and under the same terms, then `Cc1ccc(C(=O)Nc2nc(-c3cccnc3)cs2)o1`, with 20%; and `O=C(CCCn1c(=S)[nH]c2cc3c(cc2c1=O)OCO3)N1CCN(c2ccc(Cl)cc2)CC1`, with 27%.
Consider `O=C(COC(=O)c1ccccc1)NCc1ccco1`, for which the inhibition of ligand binding was 27%.
For the compound `CCCc1cc(-n2ccnc2)n2c(nc3ccccc32)c1C#N`, the inhibition of ligand binding stood at 50%.
The compound `O=C(Cc1cn2ccsc2n1)OCc1nc2ccccc2s1` registered an inhibition of ligand binding of 18%.
On the same count and under the same terms, with `CCn1nnc(NC(=O)CSc2ccc(Cl)cc2)n1` the figure was 10%; with `O=C(Nc1nccs1)c1nc(-c2ccccc2)n(-c2ccccc2)n1`, 36%.
On the same count and under the same terms, then `COc1ccc(N=Cc2sc(O)c3ccccc23)cc1`, with 36%; and `O=c1c(OC2OC(CO)C(O)C(O)C2O)c(-c2ccc(O)c(O)c2)oc2cc(O)cc(O)c12` (stereo unspecified), with 33%; and `Nc1c(Cl)cc(Cl)cc1C(=O)OCC(=O)NC1CC1`, with 13%.
For the compound `O=C1C=CC(O)(c2cc(=O)c3c(O)cc(O)cc3o2)C=C1`, the inhibition of ligand binding worked out at 42%.
Still for that read-out and setting: then `Cc1ccc(-c2nn(-c3ccccc3)cc2/C=N/NC(=O)c2ccc(Br)o2)cc1`, with 49%; and `C/C(N)=C(/C#N)C(=O)CSc1nnc(Nc2cccc(C)c2C)s1`, with 16%; and `Cc1ccc(-c2n[nH]c(=S)n2/N=C/C=C/c2ccccc2[N+](=O)[O-])cc1`, with 14%.
Compound `Nc1ccc(-c2cc(-c3ccc(N)cc3)nc(-c3ccccc3)n2)cc1` showed an inhibition of ligand binding of 12%.
Compound `COc1ccc(C2Nc3ccccc3C(=O)N2c2ccccc2)cc1CSc1ccccn1` (stereo unspecified) returned an inhibition of ligand binding of 17%.
Same read-out and setting: then `COc1ccccc1/C=c1\sc2nc(-c3ccco3)nn2c1=O`, with 25%.
As for `O=C(Cc1cccs1)Nc1ccc(S(=O)(=O)Nc2ncccn2)cc1`, the inhibition of ligand binding is 87%.
Take `COC(=O)c1ccc2c(=O)n(CCCCCC(=O)NCc3ccc4c(c3)OCO4)c(=O)[nH]c2c1`: the inhibition of ligand binding worked out at 18%.
Same read-out and setting: then `Cc1ccc(NC(=O)CN2C(=O)S/C(=C/c3ccc(-c4cc(C(=O)O)ccc4C)o3)C2=O)cc1C`, with 39%.
In turn, `CC(C)CN(C(=O)COC(=O)c1cc2c(s1)CCC2)C1CCS(=O)(=O)C1` (stereo unspecified) gave an inhibition of ligand binding of 21%.
For `O=c1[nH]cnc2c1sc1nc3c(c(-c4ccc(Cl)cc4)c12)CCC3`, the inhibition of ligand binding is 9%.
Compound `Cc1ccc(S(=O)(=O)Cc2ccc(C(=O)N3CCN(Cc4ccccc4)CC3)o2)cc1` gave an inhibition of ligand binding of 9%.
Same read-out and setting: with `C[C@]12CC[C@@H]3c4ccc(O)cc4C(=O)C[C@H]3[C@@H]1CC[C@@H]2O` the figure was 88%.
Compound `CCOc1ccccc1-n1nnnc1SCC(=O)NC(=O)NCc1ccco1` gave an inhibition of ligand binding of 5%.
Still for that read-out and setting: then `CCc1oc2c(C)c(O)ccc2c(=O)c1-c1ccc2ccccc2n1`, with 54%; and `CC(=O)Nc1ccc2[nH]c(C)cc(=O)c2c1`, with 19%.
As for `CC(C)(C)c1nnc2sc(SC/C(O)=C(\C#N)c3nc4ccccc4[nH]3)nn2c1=O`, the inhibition of ligand binding was determined as 8%.
The same measure, in the same setting: with `COc1ccc(Cn2c(=O)[nH]c3cc(C(=O)NCc4ccc5c(c4)OCO5)ccc3c2=O)cc1` the figure was 53%.
Compound `O=C1c2ccccc2NC(c2cccnc2)N1c1ccccc1F` (stereo unspecified) returned an inhibition of ligand binding of 35%.
The same measure, in the same setting: then `Cc1cc2oc(=O)cc(COC(=O)c3n[nH]c4ccccc34)c2cc1C`, with 20%.
